Reference: ChEMBL document CHEMBL1961873, “Compounds: GSK PKIS; Assays: Nanosyn kinase panel” (2012)
“And” between values parts separate entries of the source, which are not always exact repeats. Identical values can stand only once.

Legend:
[1] = biological target: Casein kinase I isoform gamma-2 (Homo sapiens) (UniProt P78368); conditions: at 1 µM
[2] = biological target: Casein kinase I isoform gamma-3 (Homo sapiens) (UniProt Q9Y6M4); conditions: at 0.1 µM
[3] = biological target: Casein kinase I isoform gamma-3 (Homo sapiens) (UniProt Q9Y6M4); conditions: at 1 µM
[4] = biological target: Cyclin-dependent kinase 1 (Homo sapiens) (UniProt P06493); conditions: at 0.1 µM
Cyclin-dependent kinase 1 (Homo sapiens), sequence (P06493 whole entry, looked up): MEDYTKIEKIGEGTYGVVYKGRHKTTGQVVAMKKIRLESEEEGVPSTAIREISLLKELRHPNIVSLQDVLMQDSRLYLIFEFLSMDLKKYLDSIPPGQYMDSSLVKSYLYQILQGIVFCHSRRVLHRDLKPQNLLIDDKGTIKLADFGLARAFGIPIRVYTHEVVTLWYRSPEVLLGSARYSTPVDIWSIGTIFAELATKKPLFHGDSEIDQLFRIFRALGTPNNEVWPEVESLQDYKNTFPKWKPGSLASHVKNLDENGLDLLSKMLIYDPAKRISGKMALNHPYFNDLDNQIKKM

[5] = biological target: Cyclin-dependent kinase 1 (Homo sapiens) (UniProt P06493); conditions: at 1 µM
[6] = biological target: Cyclin-dependent kinase 2 (Homo sapiens) (UniProt P24941); conditions: at 0.1 µM
[7] = biological target: Cyclin-dependent kinase 2 (Homo sapiens) (UniProt P24941); conditions: at 1 µM
[8] = biological target: Cyclin-dependent kinase 2 (Homo sapiens) (UniProt P24941); conditions: at 0.1 µM; remark: listed apart in the source
[9] = biological target: Cyclin-dependent kinase 2 (Homo sapiens) (UniProt P24941); conditions: at 1 µM; remark: listed apart in the source
[10] = biological target: CDK3/Cyclin E (Homo sapiens) (UniProt P24864+Q00526); conditions: at 0.1 µM;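 also: reported percentages are mean inhibition values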
CDK3/Cyclin E (Homo sapiens), sequence (P24864 whole entry, looked up): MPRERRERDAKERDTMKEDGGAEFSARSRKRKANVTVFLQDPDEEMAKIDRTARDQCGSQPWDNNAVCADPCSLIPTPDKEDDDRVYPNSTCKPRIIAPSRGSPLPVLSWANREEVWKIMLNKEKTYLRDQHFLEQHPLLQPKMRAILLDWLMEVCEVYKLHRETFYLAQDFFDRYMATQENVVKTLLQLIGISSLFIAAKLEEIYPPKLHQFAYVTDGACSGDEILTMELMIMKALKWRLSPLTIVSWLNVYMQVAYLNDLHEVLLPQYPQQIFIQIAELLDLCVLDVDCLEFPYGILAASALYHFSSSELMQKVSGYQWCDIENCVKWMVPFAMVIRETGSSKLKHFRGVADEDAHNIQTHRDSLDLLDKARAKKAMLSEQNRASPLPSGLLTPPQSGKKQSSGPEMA
CDK3/Cyclin E (Homo sapiens), sequence (Q00526 whole entry, looked up): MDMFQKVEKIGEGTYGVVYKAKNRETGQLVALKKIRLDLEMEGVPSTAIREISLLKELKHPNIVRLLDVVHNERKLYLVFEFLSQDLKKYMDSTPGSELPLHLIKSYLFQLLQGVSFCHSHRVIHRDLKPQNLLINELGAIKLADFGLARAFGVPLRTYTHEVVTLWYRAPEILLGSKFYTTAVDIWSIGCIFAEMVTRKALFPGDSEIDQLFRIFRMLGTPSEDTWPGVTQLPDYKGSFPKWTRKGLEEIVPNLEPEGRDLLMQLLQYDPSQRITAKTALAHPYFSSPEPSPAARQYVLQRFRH

Casein kinase I isoform gamma-2 (Homo sapiens), sequence (P78368 whole entry, looked up, canonical isoform): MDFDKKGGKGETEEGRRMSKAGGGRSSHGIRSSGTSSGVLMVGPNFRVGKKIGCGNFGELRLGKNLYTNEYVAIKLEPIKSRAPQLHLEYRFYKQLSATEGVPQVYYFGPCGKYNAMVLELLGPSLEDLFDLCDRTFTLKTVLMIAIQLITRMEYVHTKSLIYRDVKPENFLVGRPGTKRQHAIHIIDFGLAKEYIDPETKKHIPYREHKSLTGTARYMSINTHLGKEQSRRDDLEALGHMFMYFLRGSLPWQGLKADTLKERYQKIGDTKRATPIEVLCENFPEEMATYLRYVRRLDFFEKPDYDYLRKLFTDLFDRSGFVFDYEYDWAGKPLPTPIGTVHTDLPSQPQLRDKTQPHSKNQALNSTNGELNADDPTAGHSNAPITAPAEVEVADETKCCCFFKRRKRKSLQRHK
Casein kinase I isoform gamma-3 (Homo sapiens), sequence (Q9Y6M4 whole entry, looked up, canonical isoform): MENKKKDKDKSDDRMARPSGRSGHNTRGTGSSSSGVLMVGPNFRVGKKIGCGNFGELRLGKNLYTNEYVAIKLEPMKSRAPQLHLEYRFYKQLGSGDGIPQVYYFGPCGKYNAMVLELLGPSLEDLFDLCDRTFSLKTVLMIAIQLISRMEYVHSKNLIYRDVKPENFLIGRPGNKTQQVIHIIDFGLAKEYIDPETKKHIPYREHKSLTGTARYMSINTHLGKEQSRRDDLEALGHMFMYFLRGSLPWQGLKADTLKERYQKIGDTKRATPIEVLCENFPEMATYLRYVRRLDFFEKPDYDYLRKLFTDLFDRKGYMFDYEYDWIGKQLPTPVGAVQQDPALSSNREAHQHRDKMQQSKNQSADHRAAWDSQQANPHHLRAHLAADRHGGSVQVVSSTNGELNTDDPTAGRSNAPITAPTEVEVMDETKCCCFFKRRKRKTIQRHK

Row | SMILES | inhibition [1] | inhibition [2] | inhibition [3] | inhibition [4] | inhibition [5] | inhibition [6] | inhibition [7] | inhibition [8] | inhibition [9] | inhibition [10]
1 | CCS(=O)(=O)c1ccc(OC)c(Nc2ncc(-c3cccc(F)c3)o2)c1 | 4.64% | 3.7% | 4.58% | 1.72% | 0.96% | 3.74% | 4.31% | 4.05% | 5.69% | -0.92%
2 | FC(F)(F)CNc1nccc(-c2cnn3ncccc23)n1 | 14.1% | 3.44% | 10.6% | 4.59% | 29.1% | 1.79% | 14.1% | 4.11% | 16.4% | 1.36%
3 | COc1cccc(-n2ncc3c(N/N=C/c4ccc(C(=O)NCCN(C)C)cc4)ncnc32)c1 | 8.69% | 1.94% | 11.9% | 44.7% | 77.2% | 36.1% | 89.9% | 13.4% | 48.4% | 5.6%
4 | COc1c(C(N)=O)cc(-c2ccc(Cl)cc2)cc1-c1ccc(S(N)(=O)=O)cc1 | 5.53% | 3.12% | 5.9% | 2.31% | -0.03% | 3.12% | 3.62% | 2.17% | 3.13% | -4.73%
5 | CC1=C(C(=O)Nc2ccc3[nH]nc(C)c3c2)C(c2ccc(C(F)(F)F)cc2)CC(=O)N1 (stereo not given) | 3.14% | 2.16% | 2.2% | 1.96% | 6.87% | 2.54% | 6.05% | 2.66% | 6.67% | 0.4%
6 | COc1ccc(Nc2ncc(-c3ccccc3)o2)cc1OC | 4.12% | -0.65% | 3.3% | 8.02% | 29.9% | 8.91% | 31.6% | 7.2% | 27.6% | 6.29%
7 | Cc1nnc(-c2cccc(-c3ccc(C(=O)NCC4CC4)cc3)c2)o1 | 4.15% | 3.29% | 3.17% | -0.13% | 2.72% | 2.01% | 13.5% | 4.78% | 4.88% | 3.15%
8 | CNC(=O)c1sc(-n2cnc3cc(OC)c(OC)cc32)cc1OCc1ccccc1C(F)(F)F | 3.65% | 3.86% | 4.26% | 0.69% | 2.03% | 0.22% | 1.77% | 2.17% | 3.8% | 0.35%
9 | NS(=O)(=O)c1ccc(N/N=C2\C(=O)Nc3cccc(CCc4ccncc4)c32)cc1 | 0.54% | 0.32% | 0.29% | 9.4% | 21.9% | 51.4% | 71.6% | 53.5% | 67.7% | 32.4%
10 | COc1cc(Nc2ncc(-c3ccccc3)o2)cc(OC)c1 | 5.36% | 5.09% | 3.43% | 0.36% | 4.4% | 1.87% | 12.7% | 3.39% | 15.1% | -1.04%
11 | Cc1ccc(-c2cc3c(NC(=O)C4CC4)ncnc3o2)cc1 | 5.03% | 2.01% | 3.1% | 0.77% | 3.16% | 1.63% | 0.2% | 4.69% | 6.42% | 1.4%
12 | c1ccc(-c2n[nH]cc2-c2ccnc(-c3ccc(OCCn4ccnc4)cc3)c2)nc1 | 4.02% | 0.42% | 5.22% | -0.35% | 1.46% | 1.03% | -8.72% | 2.23% | 5.64% | 2.33%
13 | CS(=O)(=O)CCNCc1ccc(-c2ccc3ncnc(Nc4ccc(OCc5cccc(C(F)(F)F)c5)cc4)c3c2)o1 | 3.89% | 3.14% | 2.45% | 1.34% | 0.34% | 2.27% | 1.87% | 2.01% | 3.44% | -1.58%
14 | CC(C)c1ccc(-c2cc(-c3c[nH]nc3-c3ccccn3)ccn2)cc1 | 1.17% | -0.24% | 3.43% | -0.07% | 2.01% | 1.87% | -0.02% | 1.12% | 1.4% | -1.25%
15 | O=C(O[C@H]1CN[C@H](C#Cc2cc3ncnc(Nc4ccc5c(cnn5Cc5ccccc5)c4)c3s2)C1)N1CCOCC1 | 0.77% | -1.09% | 1.79% | 2.44% | 4.08% | 0.92% | -1.09% | 3.48% | 2.34% | -0.1%
16 | COc1cccc(Nc2nccc(-c3cnn4ncccc34)n2)c1 | 47.2% | 3.61% | 38.6% | 63.9% | 79.2% | 72.8% | 105% | 64.7% | 78.6% | 42.2%

Row | SMILES | inhibition [1] | inhibition [2] | inhibition [3] | inhibition [4] | inhibition [5] | inhibition [6] | inhibition [7] | inhibition [8] | inhibition [9] | inhibition [10]
17 | c1cnn2ncc(-c3ccnc(NCCCN4CCOCC4)n3)c2c1 | 5.14% | 1.77% | 4.33% | 1.53% | 13.9% | 1.1% | 5.75% | 5.32% | 5.99% | 0.96%
18 | COC(=O)Nc1nc2ccc(Oc3ccc(NC(=O)Nc4cc(C(F)(F)F)ccc4F)cc3)cc2s1 | -0.08% | -1.45% | 0.18% | 0.44% | 3.26% | 1.75% | 3.03% | 1.36% | 2.74% | 0.88%
19 | O=C1Nc2ccccc2/C1=C1\CCc2cc(O)ccc21 | 8.01% | 4.01% | 6.11% | 1.03% | 3.82% | 3.01% | 5.49% | 5.72% | 10.6% | 4.58%
20 | CN1CCC(n2cnc(-c3ccc(F)cc3)c2-c2ccnc(NCCO)n2)CC1 | 5.84% | 4.27% | 10.2% | 0.37% | 1.31% | 1.69% | -0.92% | 4.05% | 4.55% | 1.13%
21 | Cn1c(-c2nonc2N)nc2cnccc21 | 3.42% | 1.53% | 2.15% | 1.15% | 4.4% | 2.01% | 11.2% | 3.69% | 11.6% | 6.05%
22 | Fc1cccc(COc2ccc(Nc3ncncc3C#Cc3ccccc3)cc2Cl)c1 | 4.69% | 4.31% | 4.88% | 0.35% | 1.89% | 1.7% | 5.5% | 4.38% | 4.99% | 1.59%
23 | CN1CCN(Cc2ccc(-c3cc4ncnc(Nc5ccc(OCc6cccc(F)c6)c(Cl)c5)c4s3)o2)CC1 | 4.06% and 5.69% | 2.07% and 2.73% | 3.72% and 4.9% | 1.26% and -0.15% | 3.35% | 2.79% and 0.8% | 5.88% and 5.34% | 3.41% and 3.54% | 4.99% and 6.73% | -1.62% and 3.97%
24 | COc1ccc2ncn(-c3cc(O[C@H](C)c4ccccc4C(F)(F)F)c(C(N)=O)s3)c2c1 | -0.54% | -1.87% | 0.68% | 0.65% | 3.45% | 1.04% | 0.96% | -0.81% | 1.48% | 1.1%
25 | Cc1cc(O)cc(C)c1/C=C/c1cncc(C(N)=O)c1 | 2.37% | 2.87% | 2.49% | 0.12% | 1.3% | 1.56% | 1.98% | 2.51% | 3.29% | -0.91%
26 | CN(C)CCNC(=O)Nc1ccc(N(C)c2ccnc(Nc3ccc(CS(C)(=O)=O)cc3)n2)cc1 | 4.71% | 2.93% | 4.26% | 0.42% | 2.58% | 1.03% | 0.46% | 3.93% | 5.24% | 1.45%
27 | OCCCNc1nccc(-c2c(-c3ccc(F)cc3)nn3cc(C(F)(F)F)ccc23)n1 | 4.56% | 1.62% | 7.33% | 1.54% | 2.59% | 0.91% | -3.65% | 0.52% | 3.87% | 1.49%
28 | CNC(=O)c1cncc(/C=C/c2ccccc2C)c1 | 2.72% | 2.23% | 3.55% | 1.72% | 7.81% | 1.87% | 11% | 12% | 16.4% | 7.08%
29 | Nc1ncnc2occ(-c3ccc(NC(=O)Nc4cc(C(F)(F)F)ccc4F)cc3)c12 | 4.53% and -0.27% | 0.69% and 0.19% | 6.26% and 0.91% | 2.66% and 1.33% | 11.4% and 4.55% | 2.5% and 0.72% | 13.5% and 5.32% | 2.09% and 0.45% | 15.5% and 5.95% | 1.13% and 2.46%
30 | CN1CCC(C(=O)Nc2n[nH]c3nc(-c4ccc(O)cc4)c(Br)cc23)CC1 | 2.84% and 1.66% | -0.75% and 1.55% | 3.27% and 0.25% | 7.05% and 10.3% | 43.7% and 42.6% | 16.2% and 18.6% | 63.1% and 63.2% | 9.58% and 5.38% | 38.8% and 32.5% | 12.5% and 12.3%
31 | CS(=O)(=O)Nc1ccc(-c2ccc3c(NC(=O)C4CC4)n[nH]c3c2)cc1 | 4.11% | 4.47% | 2.66% | 0.29% | 3.65% | 2.2% | 6.28% | 2.71% | 5.01% | 0.71%
